The record followed here is PubChem BioAssay (Tox21).

A number with no mark means an inactive call. Records with an inconclusive call do not appear. Active and inactive are the calls of the source. Unless noted, the call rests on the fitted dose curve; in most records, active means well fitted curve in the direction sought with a large enough effect in the repeat runs; inconclusive means weak or mixed curves; inactive means no such curve, though single readings can be large; an effect the other way counts as inactive or inconclusive.

The target of experiment [1] is Thyrotropin-releasing hormone receptor (Homo sapiens) (UniProt P34981). In words: qHTS assay to identify small molecule agonists of the thyrotropin-releasing hormone receptor (TRHR) signaling pathway (AID 1346891; calls by dose curve;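 further: HEK293 cells expressing TRHR with calcium dye readout; series mostly up to about 58 µM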). The method in brief: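 In 1536-format, 1500 TRHR-Hek293 cells per well grew 18 h, took up calcium dye for 2 h at 37 °C, received compound, and were read kinetically; 15-point titrations, triplicates.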
For orientation: Quantitative high-throughput screening tests each substance at several concentrations.

Experiment [2] is described as follows: Human pregnane X receptor (PXR) small molecule agonists, qHTS cell viability counter screen (AID 1346977). Further: nearly all actives have a fitted effect of over 50% in size. Further: potency means the concentration at half of the fitted maximal effect. The method in brief:
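Readout is CellTiter-Fluor fluorescence from PXR-Luc HepG2 cells. Plated cells rested 5hr, then were treated with compounds for 24hr at 37C and 5% CO2, with reagent present during the last hour.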

Experiment [3] in a line: Caspase-3/7 induction in HepG2 cells by small molecules, qHTS assay (AID 1346978). Further: nearly all actives have a fitted effect of over 15% in size. The method in brief:
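Wild-type HepG2 cells (2,000/well) were settled 5 h at 37 C, 5% CO2, then exposed to compounds in DMSO for 17 h. Caspase-3/7 activity was read by luminescence 30 min after adding Caspase-Glo 3/7 reagent at room temperature.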

The nature of experiment [4]: Caspase-3/7 induction in CHO-K1 cells by small molecules, qHTS assay (AID 1346980). Further: nearly all actives have a fitted effect of over 15% in size. The method in brief: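 Wild-type cells were seeded at 1,500 per well and settled 5 hr at 37 C, 5% CO2, then exposed to DMSO-dissolved compounds for 17 hr. Caspase-Glo 3/7 reagent was added, and luminescence was read after 30min at room temperature.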
The nature of experiment [5]: Caspase-3/7 induction in HepG2 cells by small molecules, qHTS cell viability counter screen (AID 1346981). Further: series mostly up to about 92 µM; nearly all actives have a fitted effect of over 30% in size. The method in brief: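 In this quantitative HTS counter screen, compounds delivered in DMSO were left on unmodified HepG2 cells for 16 hr at 37 C. Viability was then determined fluorometrically with CellTiter-Fluor, in parallel with caspase-3/7 induction in the same wells.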

Experiment [6] concerns the target Cytochrome P450 2D6 (Homo sapiens) (UniProt P10635). In words: Cytochrome P450 Family 2 Subfamily D Member 6 (CYP2D6) small molecule antagonists: luciferase reporter qHTS assay (AID 1671196). Further: nearly all actives have a fitted effect of over 50% in size. Further: potency means the concentration at half of the fitted maximal effect. An outline of the steps:
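Test chemicals meet CYP2D6 plus proluciferin substrate (10 min, RT); NADPH regenerating solution then drives turnover for 1 h. Detection reagent halts the reaction; luminescence measured after 20 min.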
On the technique in general: A reporter such as luciferase makes a cellular process visible.

Experiment [7] deals with Cytochrome P450 2C19 (Homo sapiens) (UniProt P33261). The experiment is described as follows: Cytochrome P450 Family 2 Subfamily C Member 19 (CYP2C19) small molecule antagonists: luciferase reporter qHTS assay (AID 1671197). Further: nearly all actives have a fitted effect of over 65% in size. Further: potency means the concentration at half of the fitted maximal effect. The method in brief:
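Quantitative high-throughput screen of the Tox21 library using CYP2C19 with proluciferin substrate. Reaction: NADPH regeneration, 37C, 1 h, after 10 min compound preincubation at room temperature. Readout: luminescence.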

Experiment [8] concerns the target Cytochrome P450 2C9 (Homo sapiens) (UniProt P11712). In words: Cytochrome P450 Family 2 Subfamily C Member 9 (CYP2C9) small molecule antagonists: luciferase reporter qHTS assay (AID 1671198). Further: nearly all actives have a fitted effect of over 50% in size. Further: potency means the concentration at half of the fitted maximal effect. An outline of the steps:
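CYP2C9 activity was measured with a P450-Glo proluciferin substrate. Enzyme–substrate mix was held with compound for 10 min at room temperature, then NADPH regeneration solution was added for 1 h at 37C. Luciferin product was read as luminescence.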

For experiment [9], the target named is Cytochrome P450 1A2 (Homo sapiens) (UniProt P05177). In words: Cytochrome P450 Family 1 Subfamily A Member 2 (CYP1A2) small molecule antagonists: luciferase reporter qHTS assay (AID 1671199). Further: nearly all actives have a fitted effect of over 50% in size. Further: potency means the concentration at half of the fitted maximal effect. The method in brief:
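Steps: enzyme-substrate mix dispensed; test compounds and furafylline control pinned in; 10 min room temperature; NADPH regeneration solution added, 1 h; reaction stopped with luciferin detection reagent; luminescence read after 20 min.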

In experiment [10] the target is Voltage-gated inwardly rectifying potassium channel KCNH2 (Homo sapiens) (UniProt Q12809). The experiment is described as follows: Human Ether-a-go-go-Related Gene (hERG) channel small molecule antagonists: fluorescence cell-based qHTS assay (AID 1671200). An outline of the steps:
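Measured: Tl+ flux via fluorescence (480/540 nm) in hERG-expressing U2OS cells after 1 h dye loading at room temperature.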

Experiment [11] concerns the target Cytochrome P450 3A4 (Homo sapiens) (UniProt P08684). In words: Cytochrome P450 Family 3 Subfamily A Member 4 (CYP3A4) small molecule antagonists: luciferase reporter qHTS assay (AID 1671201). Further: nearly all actives have a fitted effect of over 50% in size. Further: potency means the concentration at half of the fitted maximal effect. An outline of the steps:
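Setup: enzyme-substrate mix, compound pin transfer, 10 min RT. Reaction: NADPH regeneration solution, 1 h RT. Readout: detection reagent stops turnover, luminescence measured after 20 min, expressed in relative luminescence units.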

Experiment [12] deals with Nuclear receptor subfamily 1 group I member 2 (Homo sapiens) (UniProt O75469). The experiment is described as follows: Human pregnane X receptor (PXR) small molecule agonists, qHTS assay (AID 1346982). Further: nearly all actives have a fitted effect of over 35% in size. Further: potency means the concentration at half of the fitted maximal effect. An outline of the steps:
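Reporter HepG2 cells expressing PXR-Luc are cultured in charcoal-stripped FBS (5%), treated with compounds for 24 hr at 37 C, and assayed by ONE-Glo luminescence after 30 min at room temperature.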

Experiment [13] shares this target. In words: CYP3A4 induction through human pregnane X receptor (PXR) by small molecules, qHTS assay (AID 1346984). Further: nearly all actives have a fitted effect of over 40% in size. An outline of the steps:
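Induction measured in HepG2-based DPX-2 cells co-expressing human PXR and a CYP3A4 promoter-driven luciferase. After a 24-hour compound exposure, cells received CYP3A4 luciferin substrate at 3uM final for 3 hours, and light output was then recorded.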

Experiment [14] shares this target. The experiment is described as follows: Human pregnane X receptor (PXR) activation by small molecules, qHTS assay (AID 1346985). Further: nearly all actives have a fitted effect of over 40% in size. An outline of the steps:
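DPX-2 cells (HepG2 co-transfected with a PXR response element and a CYP3A4-promoter luciferase construct) were seeded at 2,000 per well, rested 5 hr at 37C, then exposed to DMSO-dissolved compounds for 24 hr. Activation was read as luciferase luminescence.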

The nature of experiment [15]: Caspase-3/7 induction in CHO-K1 cells by small molecules, qHTS cell viability counter screen (AID 1346979). Further: nearly all actives have a fitted effect of over 35% in size. An outline of the steps: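 To flag cytotoxic compounds, treated CHO-K1 wild-type cells were given CellTiter-Fluor at 16hr and read fluorescently after 1hr at 37C; the caspase-3/7 luminescence was measured in these same wells.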
Experiment [16] addresses Nuclear receptor subfamily 1 group I member 2 (Rattus norvegicus) (UniProt Q9R1A7). The experiment is described as follows: Rat pregnane X receptor (rPXR) activation by small molecules, qHTS assay (AID 1346983). Further: nearly all actives have a fitted effect of over 20% in size. Particulars: rPXR luciferase reporter cells, One-Glo luminescence, 24 h; max activation: active compounds read high. The method in brief: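 Cell-based rPXR luciferase reporter assay, 2,000 cells per well, rested 5hr at 37 C before compound addition in DMSO, then 24 hr at 37 C. One-Glo reagent was added and luminescence read after 30 min at room temperature.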
On the % scale 0 is the no-effect control and ±100 the full control effect.

Voltage-gated inwardly rectifying potassium channel KCNH2 (Homo sapiens), sequence (Q12809 whole entry, looked up): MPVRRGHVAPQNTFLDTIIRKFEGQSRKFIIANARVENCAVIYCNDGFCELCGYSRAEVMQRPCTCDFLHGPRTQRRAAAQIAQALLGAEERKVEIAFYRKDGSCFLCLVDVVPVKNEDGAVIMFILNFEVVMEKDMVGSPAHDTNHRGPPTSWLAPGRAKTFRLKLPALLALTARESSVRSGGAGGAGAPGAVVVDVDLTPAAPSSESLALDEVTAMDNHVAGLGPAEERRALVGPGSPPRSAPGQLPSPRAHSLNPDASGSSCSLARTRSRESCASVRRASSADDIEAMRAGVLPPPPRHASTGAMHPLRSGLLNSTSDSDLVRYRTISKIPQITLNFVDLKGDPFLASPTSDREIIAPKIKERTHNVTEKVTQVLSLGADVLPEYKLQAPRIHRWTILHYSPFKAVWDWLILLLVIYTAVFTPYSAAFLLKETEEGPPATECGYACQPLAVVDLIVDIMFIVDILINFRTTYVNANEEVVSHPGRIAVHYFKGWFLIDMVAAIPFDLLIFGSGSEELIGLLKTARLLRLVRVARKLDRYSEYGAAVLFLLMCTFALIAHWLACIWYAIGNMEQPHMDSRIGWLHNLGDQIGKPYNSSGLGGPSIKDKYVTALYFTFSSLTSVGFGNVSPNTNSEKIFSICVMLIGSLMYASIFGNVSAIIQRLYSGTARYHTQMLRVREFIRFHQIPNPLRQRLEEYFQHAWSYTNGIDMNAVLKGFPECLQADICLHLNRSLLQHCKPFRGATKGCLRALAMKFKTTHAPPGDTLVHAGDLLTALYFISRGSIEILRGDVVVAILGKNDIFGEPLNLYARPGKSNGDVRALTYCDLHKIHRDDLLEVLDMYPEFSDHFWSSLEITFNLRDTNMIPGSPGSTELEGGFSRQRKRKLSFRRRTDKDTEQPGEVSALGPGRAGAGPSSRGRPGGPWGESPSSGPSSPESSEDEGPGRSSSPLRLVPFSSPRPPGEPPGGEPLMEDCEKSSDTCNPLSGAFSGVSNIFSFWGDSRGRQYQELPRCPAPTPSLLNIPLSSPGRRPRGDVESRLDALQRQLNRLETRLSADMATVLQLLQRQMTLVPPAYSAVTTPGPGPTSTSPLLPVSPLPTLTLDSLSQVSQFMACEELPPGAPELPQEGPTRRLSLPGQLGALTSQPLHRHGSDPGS
Nuclear receptor subfamily 1 group I member 2 (Homo sapiens), sequence (O75469 whole entry, looked up): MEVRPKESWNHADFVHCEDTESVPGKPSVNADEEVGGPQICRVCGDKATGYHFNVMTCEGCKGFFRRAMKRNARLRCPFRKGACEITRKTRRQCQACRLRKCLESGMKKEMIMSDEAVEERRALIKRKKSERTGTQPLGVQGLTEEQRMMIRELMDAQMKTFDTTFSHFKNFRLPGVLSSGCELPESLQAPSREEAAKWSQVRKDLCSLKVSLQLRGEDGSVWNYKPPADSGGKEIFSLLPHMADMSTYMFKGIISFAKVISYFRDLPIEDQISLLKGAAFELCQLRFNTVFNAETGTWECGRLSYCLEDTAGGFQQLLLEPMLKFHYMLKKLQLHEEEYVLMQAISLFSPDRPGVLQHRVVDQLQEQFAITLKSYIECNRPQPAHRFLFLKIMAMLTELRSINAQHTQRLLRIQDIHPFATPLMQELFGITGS
Cytochrome P450 2C19 (Homo sapiens), sequence (P33261 whole entry, looked up): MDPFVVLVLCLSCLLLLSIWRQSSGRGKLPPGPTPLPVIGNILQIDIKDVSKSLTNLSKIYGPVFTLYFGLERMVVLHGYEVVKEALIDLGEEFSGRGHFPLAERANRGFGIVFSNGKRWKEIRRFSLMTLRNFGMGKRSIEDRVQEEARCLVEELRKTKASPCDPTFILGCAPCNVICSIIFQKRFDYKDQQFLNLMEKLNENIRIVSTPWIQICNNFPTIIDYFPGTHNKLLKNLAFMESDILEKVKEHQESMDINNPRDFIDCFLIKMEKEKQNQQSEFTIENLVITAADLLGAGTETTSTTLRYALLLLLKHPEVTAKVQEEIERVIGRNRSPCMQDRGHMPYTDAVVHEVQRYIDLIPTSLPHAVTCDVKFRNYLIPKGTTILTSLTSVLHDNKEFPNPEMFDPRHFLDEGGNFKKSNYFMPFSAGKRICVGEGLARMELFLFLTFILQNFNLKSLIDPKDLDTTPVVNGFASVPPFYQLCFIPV
Cytochrome P450 3A4 (Homo sapiens), sequence (P08684 whole entry, looked up): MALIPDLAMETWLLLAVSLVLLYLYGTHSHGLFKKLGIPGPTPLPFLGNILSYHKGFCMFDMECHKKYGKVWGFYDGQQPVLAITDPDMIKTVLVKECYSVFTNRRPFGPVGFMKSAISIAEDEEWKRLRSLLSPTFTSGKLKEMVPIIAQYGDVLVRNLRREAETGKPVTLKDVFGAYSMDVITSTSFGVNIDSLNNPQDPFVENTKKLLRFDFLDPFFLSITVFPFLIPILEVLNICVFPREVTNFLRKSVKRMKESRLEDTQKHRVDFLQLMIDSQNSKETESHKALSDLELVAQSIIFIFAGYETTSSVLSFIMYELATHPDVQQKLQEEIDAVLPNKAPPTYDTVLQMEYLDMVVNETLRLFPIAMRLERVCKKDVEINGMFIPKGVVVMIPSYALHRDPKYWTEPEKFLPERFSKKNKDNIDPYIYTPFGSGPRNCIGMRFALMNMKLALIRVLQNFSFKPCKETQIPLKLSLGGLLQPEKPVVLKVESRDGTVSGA
Cytochrome P450 2C9 (Homo sapiens), sequence (P11712 whole entry, looked up): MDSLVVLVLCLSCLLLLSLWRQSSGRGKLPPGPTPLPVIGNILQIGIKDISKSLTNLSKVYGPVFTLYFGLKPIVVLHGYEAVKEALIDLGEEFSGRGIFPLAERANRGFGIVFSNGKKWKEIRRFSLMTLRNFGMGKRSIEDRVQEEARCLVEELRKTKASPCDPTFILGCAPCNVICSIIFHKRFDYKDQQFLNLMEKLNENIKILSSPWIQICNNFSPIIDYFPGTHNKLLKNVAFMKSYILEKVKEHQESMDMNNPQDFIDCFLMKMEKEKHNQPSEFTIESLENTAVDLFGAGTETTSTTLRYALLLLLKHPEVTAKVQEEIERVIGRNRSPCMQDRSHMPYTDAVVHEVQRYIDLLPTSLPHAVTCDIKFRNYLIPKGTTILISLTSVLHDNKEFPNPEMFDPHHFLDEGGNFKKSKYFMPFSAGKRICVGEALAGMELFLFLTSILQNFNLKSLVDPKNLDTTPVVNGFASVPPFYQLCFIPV
Thyrotropin-releasing hormone receptor (Homo sapiens), sequence (P34981 whole entry, looked up): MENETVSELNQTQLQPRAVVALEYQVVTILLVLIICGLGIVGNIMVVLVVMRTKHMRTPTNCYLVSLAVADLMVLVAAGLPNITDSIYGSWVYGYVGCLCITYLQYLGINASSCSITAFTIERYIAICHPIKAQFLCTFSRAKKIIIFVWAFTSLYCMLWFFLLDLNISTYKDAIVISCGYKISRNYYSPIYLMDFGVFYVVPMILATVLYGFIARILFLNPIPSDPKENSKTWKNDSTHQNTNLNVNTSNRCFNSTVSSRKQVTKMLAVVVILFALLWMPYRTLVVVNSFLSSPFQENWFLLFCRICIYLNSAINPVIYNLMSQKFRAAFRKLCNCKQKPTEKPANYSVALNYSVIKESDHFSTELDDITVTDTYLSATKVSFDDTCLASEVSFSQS
Cytochrome P450 2D6 (Homo sapiens), sequence (P10635 whole entry, looked up): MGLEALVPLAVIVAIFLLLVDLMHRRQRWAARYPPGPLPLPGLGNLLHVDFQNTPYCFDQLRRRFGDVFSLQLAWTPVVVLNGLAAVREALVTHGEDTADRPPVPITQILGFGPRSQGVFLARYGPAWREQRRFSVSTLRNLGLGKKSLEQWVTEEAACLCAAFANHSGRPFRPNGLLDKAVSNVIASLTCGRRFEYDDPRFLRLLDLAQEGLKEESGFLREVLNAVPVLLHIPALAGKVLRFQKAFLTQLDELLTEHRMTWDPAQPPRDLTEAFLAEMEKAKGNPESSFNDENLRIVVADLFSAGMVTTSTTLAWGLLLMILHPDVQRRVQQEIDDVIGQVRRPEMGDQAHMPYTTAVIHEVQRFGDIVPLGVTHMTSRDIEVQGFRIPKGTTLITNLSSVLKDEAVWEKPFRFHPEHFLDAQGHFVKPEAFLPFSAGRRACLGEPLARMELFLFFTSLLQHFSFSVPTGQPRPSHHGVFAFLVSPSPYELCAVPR
Cytochrome P450 1A2 (Homo sapiens), sequence (P05177 whole entry, looked up): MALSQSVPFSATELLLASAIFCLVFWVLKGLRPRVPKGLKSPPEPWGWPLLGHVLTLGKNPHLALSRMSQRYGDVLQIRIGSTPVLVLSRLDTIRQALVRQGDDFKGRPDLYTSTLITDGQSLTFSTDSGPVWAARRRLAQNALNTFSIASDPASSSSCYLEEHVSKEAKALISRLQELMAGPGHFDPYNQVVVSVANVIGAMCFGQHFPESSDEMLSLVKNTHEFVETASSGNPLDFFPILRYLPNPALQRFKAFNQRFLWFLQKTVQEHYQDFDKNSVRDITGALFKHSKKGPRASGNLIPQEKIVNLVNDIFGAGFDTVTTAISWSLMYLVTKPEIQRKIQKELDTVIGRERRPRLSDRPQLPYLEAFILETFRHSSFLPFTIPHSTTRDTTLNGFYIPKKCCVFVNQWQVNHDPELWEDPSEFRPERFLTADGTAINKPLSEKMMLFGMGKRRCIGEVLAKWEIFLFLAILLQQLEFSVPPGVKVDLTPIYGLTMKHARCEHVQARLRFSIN
Nuclear receptor subfamily 1 group I member 2 (Rattus norvegicus), sequence (Q9R1A7 whole entry, looked up): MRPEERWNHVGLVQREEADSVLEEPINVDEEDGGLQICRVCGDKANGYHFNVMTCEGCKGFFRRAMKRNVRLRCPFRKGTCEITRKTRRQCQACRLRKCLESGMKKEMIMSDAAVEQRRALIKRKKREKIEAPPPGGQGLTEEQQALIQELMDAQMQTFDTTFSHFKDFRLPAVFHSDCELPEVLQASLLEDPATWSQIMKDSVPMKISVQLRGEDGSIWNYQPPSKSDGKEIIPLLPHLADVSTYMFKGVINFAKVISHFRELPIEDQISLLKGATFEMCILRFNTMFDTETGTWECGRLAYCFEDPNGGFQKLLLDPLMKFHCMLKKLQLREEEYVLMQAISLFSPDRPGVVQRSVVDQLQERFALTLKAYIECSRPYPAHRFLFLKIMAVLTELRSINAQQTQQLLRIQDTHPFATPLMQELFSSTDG

`C=CCOc1nc(OCC=C)nc(OCC=C)n1`: the compound was called inactive in experiment [1], in [3], in experiment [4] and in experiment [5]. Also, the Potency result in [2] and in experiment [10] was “inactive” throughout. The Potency in experiment [6] was 39.9 µM (active); in [7] it was 1.78 µM (active); in experiment [8] it was 15.9 µM (active); in [9], 6.33 µM (active); in experiment [11], 12.6 µM (active).

With `CCCCCCCCCCC1CO1` (stereo unspecified), the compound was called inactive in experiment [1], in [3], in experiment [4] and in experiment [5]. For the same compound, the Potency result in experiment [2], in experiment [12], in experiment [7], in [8], in [9] and in experiment [10] was “inactive” each time.

On to `CCC(C(=O)NC(N)=O)c1ccccc1` (stereo unspecified), for which the compound was called inactive in experiment [1], in [3], in experiment [4] and in experiment [5]. For the same compound, the Potency entry in experiment [2], in [12], in experiment [13], in [14], in [6] and in experiment [8] was “inactive” throughout. Moreover, the Potency result in experiment [10] and in experiment [11] was “inactive” each time. The results for the Potency in [7] and in experiment [9] were 79.6 µM (active) and 28.3 µM (active), respectively.

On to `CCCCCC[C@@H](CCC)C(=O)O`, for which the compound was called inactive in experiment [1], in experiment [3], in experiment [4] and in experiment [5]. The Potency result in [2], in experiment [6], in experiment [7], in experiment [9], in experiment [10] and in [11] was “inactive” each time. Also, the Potency in experiment [8] is 34.7 µM (active).

`CC(C)(C)C(=O)/C=C/c1ccc(Cl)cc1`: the compound was classed as inactive in [1], in experiment [3], in [4] and in [5]. The Potency result in experiment [2], in experiment [6] and in experiment [11] was “inactive” each time. Further, the Potency in [12] was 54.5 µM (active); in experiment [7], 7.96 µM (active); in experiment [8], 63.3 µM (active); in [9] it was 22.4 µM (active).

On to `CCCC(C)C(=O)O` (stereo unspecified), for which the outcome in [1], in experiment [3] and in [5] was inactive. Also, the Potency result in experiment [2], in experiment [15], in experiment [12] and in experiment [10] was “inactive” in each case. Further, the Potency is 34.2 µM (active) in [6], 54.1 µM (active) in [8] and 68.2 µM (active) in [9].

Consider `CCC(=O)Nc1cccc(N)c1`, for which the call in experiment [1], in experiment [3], in experiment [4] and in experiment [5] was inactive. The Potency entry in experiment [2], in experiment [6], in experiment [7], in experiment [8] and in experiment [10] was “inactive” in each case.

Turning to `CC(=O)NC(Cc1ccccc1)C(=O)O` (stereo unspecified), the compound was classed as inactive in experiment [1], in experiment [3] and in experiment [5]. Also, the Potency result in [2], in experiment [15], in experiment [12], in experiment [7], in experiment [8] and in experiment [9] was “inactive” each time. Moreover, the Potency result in experiment [10] and in experiment [11] was “inactive” throughout.

`CN(C)C(=O)C(CCN1CCC(O)(c2ccc(Cl)cc2)CC1)(c1ccccc1)c1ccccc1`: the outcome in experiment [1] and in [4] was inactive. In experiment [2], the Potency is 23.7 µM (active). Besides, the Potency entry in [12], in experiment [9] and in experiment [11] was “inactive” each time.

As for `NC(N)=NS(=O)(=O)c1ccc(N)cc1`, the Potency result in experiment [2], in experiment [15], in experiment [12], in experiment [13], in experiment [14] and in experiment [6] was “inactive” throughout. The Potency entry in experiment [7], in [8], in [9], in experiment [10] and in experiment [11] was “inactive” each time. Moreover, the outcome in experiment [3], in experiment [4] and in experiment [5] was inactive. The max activation in experiment [16] was -6.55%.

Turning to `COc1ccc(N=[N+]([O-])c2ccc(OC)cc2)cc1`, the call in [1], in [3] and in experiment [4] was inactive. In addition, the Potency result in experiment [2] and in [10] was “inactive” throughout. The Potency in [12] was 0.34 µM (active); in experiment [7], 19.8 µM (active); in [9] it was 7.03 µM (active).
